Screens from PubChem.
Shown are actives, neighbours in structure and some others; about 1.3% of the full set was active somewhere.
Gli-Sufu antag = antagonists of Gli-Sufu signaling; inhibition, % at 5 µM; Sufu-KO-LIGHT fibroblasts, Gli luciferase reporter luminescence; AID 588413; 340,000 tested, 0.74% active;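 active = inhibition above about 55%, limit read from the data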
COUP-TFII inh = blocks human COUP-TFII nuclear receptor; P24468; inhibition, % at 8.6 µM; 370,000 tested, 0.7% active; AID 686940; HEK293T NGFI-A luciferase reporter, luminescence;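 active = inhibition above a per-plate cutoff, mean inhibition of test wells between control levels plus 3 SD, cut at about 38% in these data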;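 note: cells cotransfected with COUP-TFII expression vector driving the NGFI-A reporter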
NCOA3 inh = human NCOA3 inhibition. Q9Y6Q9. HEK293 GAL4-SRC3 luciferase reporter, luminescence. inhibition, % at 3.6 µM. 360,000 tested, 0.17% active. AID 588352;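 active = inhibition above a per-campaign cutoff, the mean of all compounds plus 3 SD, cut at about 60% in these data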;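 note: higher means less SRC3-driven luciferase light from the GAL4 reporter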
SRC2 inh = inhibits human steroid receptor coactivator 2. Q15596. HEK293 GAL4-SRC2 luciferase reporter, luminescence. inhibition, % at 9 µM. 370,000 tested, 0.17% active. AID 651957;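 active = inhibition above the mean inhibition of all tested compounds plus 3 SD, set per campaign, cut at about 52% in these data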
SRC1 inh = inhibitors of human steroid receptor coactivator 1 (SRC1); HEK293 GAL4-SRC1 luciferase reporter, luminescence; 360,000 tested, 0.12% active; inhibition, % at 3.6 µM; AID 588354;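 active = inhibition above the campaign mean plus 3 SD, with each screening campaign given its own cutoff, cut at about 60% in these data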
NR5A2 inv ag = suppresses constitutive activity of human LRH-1; 360,000 tested, 0.13% active; AID 602396; O00482; inhibition, % at 3.6 µM; HEK293T StAR-luciferase reporter, LRH-1 transfected, 24 h;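 active = inhibition above the mean inhibition of all tested compounds plus 3 SD, cut at about 73% in these data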
Gal4-VP16 ctr = VP16 inhibition counter-screen for COUP-TFII | AID 687007 | inhibition, % at 8.5 µM | HEK293 Gal4-VP16 luciferase reporter, luminescence | shares compounds with COUP-TFII inh | 2,500 tested, 25% active; in the data active = inhibition above about 13%
COUP-TFII conf = confirmation of human COUP-TFII (NR2F2) inhibitors | HEK293 NGFI-A luciferase reporter, luminescence | 2,500 tested, 45% active | shares compounds with COUP-TFII inh | inhibition, % at 8.5 µM | AID 687008;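 active = mean inhibition over three repeats above a set limit taken from the earlier primary screen, cut at about 38% in these data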
Hits are given with their value; 0 = inactive; - = not tested or not shown.

SMILES	Gli-Sufu antag	COUP-TFII inh	NCOA3 inh	SRC2 inh	SRC1 inh	NR5A2 inv ag	Gal4-VP16 ctr	COUP-TFII conf
CC(C)NC(=O)C1(C)CCCCN1Cc1ccc(OCc2ccccc2)cc1 (stereo not drawn)	-	40.5	0	0	0	0	0	0
Cc1ccc(/C=N/Nc2cccc(C(=O)O)c2)s1	0	0	0	0	0	0	-	-
O=C(c1cccc(S(=O)(=O)N2CCOCC2)c1)N1CCN(C/C=C/c2ccccc2)CC1	0	0	0	0	0	0	-	-
NC(=O)c1sc2nc3c(c(-c4cccs4)c2c1N)CCCCC3	0	43	67	0	69	0	14	0
CCOc1cc(C(=S)N2CCOCC2)ccc1OS(=O)(=O)c1ccc(OC)cc1	0	0	0	0	0	0	-	-
COc1ccc(CNC(=O)c2cccc3c(-c4cccc(C(N)=O)c4)coc23)cc1OC	-	86.0	0	0	0	0	0	73.5
c1ccc2c(c1)Nc1ccncc1S2	0	38	0	0	0	0	0	0
COC(=O)[C@]12C[C@H](CC(=O)N3CCC(c4ccccc4)CC3)C(=O)N(Cc3ccco3)C1=C[C@H](C(C)(C)C)O[C@@H]2C	-	0	-	0	-	-	-	-
CC1=C(C(=O)OCc2ccc3c(c2)OCO3)C(c2ccccc2OCc2ccccc2)NC(=O)N1 (stereo not drawn)	0	0	0	0	0	0	-	-
CS(=O)(=O)N(CCC#N)Cc1ccc(/C=C2\C(=O)Nc3ccccc32)o1	0	38	0	0	0	0	0	0
COc1ccc(NC(=O)C2Cc3c(-c4ccccc4Oc4ccccc4)ccnc3O2)cn1 (stereo not drawn)	-	0	0	0	0	0	-	-
COC(=O)[C@]12C[C@H](CC(=O)NCc3ccc(C)o3)C(=O)N(CCC3=CCCCC3)C1=C[C@H](C1CCCC1)O[C@@H]2C	-	0	-	0	-	-	-	-
Cc1cc(Cl)c(S(=O)(=O)N2CCCC2)cc1OCC(=O)NC1CCCCC1	0	62.0	0	0	0	0	0	0
CCOC(=O)N1CCN(C(=O)C[C@@H]2C(=O)N(CCc3ccc(Cl)cc3)/C3=C/CCCCC[C@@]32C(=O)OCC)CC1	-	0	-	0	-	-	-	-
CC(C)C(=O)N1CCC(Oc2cccnc2)CC1	-	0	-	0	-	-	-	-
Cc1c(C(=O)N2CCN(Cc3ccc4c(c3)OCO4)CC2)sc2ncnc(N3CCN(c4ccccc4F)CC3)c12	0	46	0	0	0	0	0	57
COc1ccc(C(=O)Nc2ccc(C)cn2)c(OC)c1	0	55	0	56	0	0	14	0
C[n+]1ccc(/C=C/c2c[nH]c3ccc(F)cc23)cc1	0	38	0	0	0	0	0	0
CN(CCOC(=O)c1cc2ccccc2o1)C1CN(Cc2cn(Cc3cccc(F)c3)nn2)S(=O)(=O)C1 (stereo not drawn)	-	0	-	0	-	-	-	-
CCN(CC)CC(C)(C)C(=O)/C=C/c1ccc(/C=C/C(=O)C(C)(C)CN(CC)CC)cc1	0	93	0	74	0	91	89	101
OCCN(CCO)CC(O)COc1ccc(C23CC4CC(CC(C4)C2)C3)cc1 (stereo not drawn)	0	87	0	73	0	0	62	72
O=C(c1ccc2c(=O)n(Cc3ccc(Cl)cc3)c(=S)[nH]c2c1)N1CCOCC1	0	38.9	0	0	0	0	0	0
Cc1cc(CNC(=O)c2cccc([N+](=O)[O-])c2C)c2ccccc2n1	0	64	0	0	0	0	0	55
CC(=O)C1(C(=O)NCc2ccccc2)CC(c2ccccc2C(F)(F)F)=NO1 (stereo not drawn)	-	0	-	0	-	-	-	-
Cc1cc(NC(=O)COC(=O)CNS(=O)(=O)c2c(F)cc(F)cc2Br)no1	0	85	0	0	0	0	0	0
SMILES	Gli-Sufu antag	COUP-TFII inh	NCOA3 inh	SRC2 inh	SRC1 inh	NR5A2 inv ag	Gal4-VP16 ctr	COUP-TFII conf
CN(c1cccc(Cl)c1)S(=O)(=O)c1cccc(C(=O)Nc2nc3ccccc3[nH]2)c1	0	42.2	0	0	0	0	0	0
Cc1cc(C)c(CN2CCN(C(=O)Cn3cnc4c(OCc5ccccc5)ncnc43)CC2)c(C)c1	0	63	0	0	0	0	0	64
Cc1c(C(=O)NCc2cccc(Cl)c2)sc(=O)n1Cc1ccc(C(=O)N(C)C)cc1	-	0	0	0	0	0	-	-
CC1=C(C(=O)OCc2ccc3c(c2)OCO3)C(c2ccc(Cl)cc2)NC(=O)N1 (stereo not drawn)	0	48	65	59	75	0	29	0
COCCn1c(C)cc(C(=O)CSc2nnnn2C2CCCC2)c1C	0	59	0	0	0	0	35	68
COc1cc(/C=C2\COC/C(=C\c3ccc(O)c(OC)c3)C2=O)ccc1O	0	63	0	0	0	0	0	0
Cc1c(C(=O)N2CCC(C)CC2)oc2ccc3c(c12)C(O)CC1(CCCCC1)O3 (stereo not drawn)	0	38	0	0	0	0	0	0
CCOCCCNC(=O)c1cc(C)nn1-c1ccccc1	0	0	0	0	0	0	-	-
COc1ccccc1NC(=O)c1c(Nc2ccccc2C)sc(C(=O)Nc2cccc(Cl)c2)c1N	0	38	0	0	0	0	0	61
Cc1cccc(CSC(=N)N)c1	0	0	0	0	0	0	-	-
C=CCNc1nc(-c2sc(NC(=O)C(C)(C)C)nc2C)c(-n2cc(-c3ccccc3)nn2)s1	-	38	-	0	-	0	0	0
Cc1ccc(OCCN2CCN(C(=O)CCC(=O)Nc3nnc(C)s3)CC2)cc1	0	0	0	0	0	0	-	-
O=C(Nc1ccc(S(=O)(=O)Nc2ccc(F)cc2)cc1)c1ccc(CN2CCOCC2)cc1	0	73	0	0	0	0	0	62
CCOC(=O)C1CCCN(C(=O)COC(=O)c2cc(=O)c3ccccc3o2)C1 (stereo not drawn)	0	0	0	0	0	0	-	-
Cc1ccc(S(=O)(=O)N2CCN(C(=O)c3cc4c(C)nn(-c5ccccc5C)c4s3)CC2)cc1	0	45.7	0	0	0	0	0	0
CC1CCN(C2=NC(=O)/C(=C/c3ccccc3F)S2)CC1	0	63	0	54	0	0	0	0
CC(=O)Nc1ccc(NC(=O)COc2ccc(-c3ccc(C#N)cc3)cc2)cc1	0	0	0	0	0	0	-	-
O=C(Cc1ccccc1)Nc1ccc(C(=O)NCC2COc3ccccc3O2)cc1 (stereo not drawn)	0	0	0	0	0	0	-	-
COc1ccc(/C=C/c2cc(-c3ccc(C)cc3)o[n+]2C)cc1	87.4	67.3	71.5	0	0	94.2	37.0	65.7
CN(C)c1ccc(/C=C/c2ccncc2)cc1	0	0	0	0	0	0	-	-
COc1ccc(C(=O)N2CCN(Cc3ccccc3C(F)(F)F)CC2)cc1	0	80	0	0	0	0	0	0
Nc1ccc(-c2nc3c(Cl)cc(N)cc3[nH]2)cc1	-	47.8	0	53.3	0	0	57.2	0
